Reference: PubChem BioAssay (Tox21)
Records with an inconclusive call do not appear. Active and inactive are the calls of the source. The call rests on the fitted dose curve.

What was measured:
[1] = molecular target: Acetylcholinesterase (Homo sapiens) (UniProt P22303); test: Acetylcholinesterase (AChE) small molecule antagonists: colormetric cell-based qHTS assay (AID 1347395); further: nearly all actives have a fitted effect of over 30% in size; further: potency means the concentration at half of the fitted maximal effect
Acetylcholinesterase (Homo sapiens), sequence (P22303 whole entry, looked up): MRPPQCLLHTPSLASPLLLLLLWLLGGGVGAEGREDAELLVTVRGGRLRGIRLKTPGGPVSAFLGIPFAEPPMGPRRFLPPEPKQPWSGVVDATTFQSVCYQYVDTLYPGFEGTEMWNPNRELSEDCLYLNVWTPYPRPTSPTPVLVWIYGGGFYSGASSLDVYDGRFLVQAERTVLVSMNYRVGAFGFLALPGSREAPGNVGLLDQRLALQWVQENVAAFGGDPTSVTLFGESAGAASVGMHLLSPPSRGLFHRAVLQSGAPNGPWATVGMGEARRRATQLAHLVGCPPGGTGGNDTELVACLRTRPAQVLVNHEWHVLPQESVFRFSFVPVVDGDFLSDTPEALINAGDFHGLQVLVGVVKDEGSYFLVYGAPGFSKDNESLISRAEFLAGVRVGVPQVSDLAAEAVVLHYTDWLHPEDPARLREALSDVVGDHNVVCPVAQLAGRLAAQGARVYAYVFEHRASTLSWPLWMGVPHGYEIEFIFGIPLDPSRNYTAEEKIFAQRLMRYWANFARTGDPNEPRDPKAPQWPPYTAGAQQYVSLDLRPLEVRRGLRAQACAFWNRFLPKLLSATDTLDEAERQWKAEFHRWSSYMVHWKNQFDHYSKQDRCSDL
Procedure, shortened: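 In this cell-based qHTS, attached SH-SY5Y cells were treated with test chemicals for 30 min, after which acetylthiocholine hydrolysis was followed by DTNB colour development over 90 min at 37 C.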

[2] = molecular target: Acetylcholinesterase (Homo sapiens) (UniProt P22303); test: Acetylcholinesterase (AChE) small molecule antagonists: enzyme-based qHTS assay (AID 1347397); settings: Potency: AChE enzyme activity inhibition; outcome: AChE enzyme activity inhibition; further: nearly all actives have a fitted effect of over 55% in size; further: potency means the concentration at half of the fitted maximal effect
Procedure, shortened: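 Colorimetric DTNB readout of acetylthiocholine hydrolysis, 10 min at room temperature, after 30 min room-temperature exposure of 50 mU/mL recombinant human enzyme to compound; DMSO vehicle control.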

[3] = molecular target: Acetylcholinesterase (Homo sapiens) (UniProt P22303); test: Acetylcholinesterase (AChE) small molecule antagonists: fluorescence cell-based qHTS assay (AID 1347398); settings: Potency: AChE activity; outcome: AChE activity; further: nearly all actives have a fitted effect of over 50% in size; further: potency means the concentration at half of the fitted maximal effect
Procedure, shortened: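 Cellular AChE activity read as thiocholine from acetylthiocholine hydrolysis, detected by Thiolite Green fluorescence at 490/520 nm after 40 min at room temperature. Compounds were pre-incubated 30 min at 37 C on adherent SH-SY5Y cells.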

[4] = molecular target: Acetylcholinesterase (Homo sapiens) (UniProt P22303); test: Acetylcholinesterase (AChE) small molecule antagonists: enzyme-based qHTS assay with human liver microsomes (AID 1347399); settings: Potency: qHTS inhibition; outcome: qHTS inhibition; further: nearly all actives have a fitted effect of over 60% in size
Procedure, shortened: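 Recombinant human AChE (50 mU/mL in the enzyme mix) and human liver microsomes (0.25 mg/mL final) were preincubated with compound and NADPH (0.25 mg/mL final) for 30 min at 37 C. Acetylthiocholine/DTNB was then added; thiocholine was read colorimetrically after 10 min at room temperature.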
On the % scale 0 is the no-effect control and ±100 the full control effect.

OC[C@H]1O[C@@H](OCCc2ccc(O)cc2)[C@H](O)[C@@H](O)[C@@H]1O
inactive: Potency [1] | Potency [2] | Potency [3] | Potency [4]

CC(=O)Nc1ccc(OC(=O)c2ccccc2OC(C)=O)cc1
inactive: Potency [1] | Potency [2] | Potency [3] | Potency [4]

O=P(O)(OCc1ccccc1)OCc1ccccc1
inactive: Potency [1] | Potency [2] | Potency [3] | Potency [4]

CC(C)C(=O)OCc1cccc(OC(=O)[C@@H]2N3C(=O)[C@@H](NC(=O)Cc4ccccc4)[C@H]3SC2(C)C)c1
inactive: Potency [1] | Potency [2] | Potency [3] | Potency [4]

Cc1c(C)c2c(c(C)c1O)CC[C@@](C)(CCC[C@H](C)CCC[C@H](C)CCCC(C)C)O2
inactive: Potency [1] | Potency [2] | Potency [3] | Potency [4]

COC(C)COC(C)COC(C)CO (stereo not given)
inactive: Potency [1] | Potency [2] | Potency [3] | Potency [4]

CCCCC(CC)COC(=O)c1ccc(N(C)C)cc1 (stereo not given)
inactive: Potency [1] | Potency [2] | Potency [3] | Potency [4]

CC(C)N1C(=O)c2ccccc2C1=O
inactive: Potency [1] | Potency [2] | Potency [3] | Potency [4]

CCC(=O)OC(=O)CC
inactive: Potency [1] | Potency [2] | Potency [3] | Potency [4]

C=C1CC/C=C(\C)CC[C@@H]2[C@@H]1CC2(C)C
inactive: Potency [1] | Potency [2] | Potency [3] | Potency [4]

O=C(O)CCNC(=O)c1ccccc1
inactive: Potency [1] | Potency [2] | Potency [3] | Potency [4]

Cc1cn([C@@H]2O[C@H](CO)[C@@H](O)[C@@H]2F)c(=O)[nH]c1=O
inactive: Potency [1] | Potency [2] | Potency [3] | Potency [4]

CCOc1ccc(NC(C)=O)cc1
inactive: Potency [1] | Potency [2] | Potency [3] | Potency [4]

O=c1oc2c(O)c(O)cc3c(=O)oc4c(O)c(O)cc1c4c23
inactive: activity, negative = inhibition [1] -4.32% [at 23.6 µM] | activity change, negative = inhibition [2] 3.59% [at 23.6 µM] | activity change, negative = inhibition [3] 4.39% [at 23.8 µM] | activity change, negative = inhibition [4] -1.34% [at 23.6 µM]

C[Si]1(C)O[Si](C)(C)O[Si](C)(C)O[Si](C)(C)O1
inactive: Potency [1] | Potency [2] | Potency [3] | Potency [4]

C=C(C)C1CC=C(C)C(OC(C)=O)C1 (stereo not given)
inactive: Potency [1] | Potency [2] | Potency [3] | Potency [4]

CCC(=O)C1CC(C(C)C)CC=C1C (stereo not given)
inactive: Potency [1] | Potency [2] | Potency [3] | Potency [4]

Clc1ccc(Nc2nnc(Cc3ccncc3)c3ccccc23)cc1
inactive: Potency [1] | Potency [2] | Potency [3] | Potency [4]

Cc1c(Cl)cccc1[N+](=O)[O-]
inactive: Potency [1] | Potency [2] | Potency [3] | Potency [4]

C/C=C(\C)C(=O)OCCC(C)CCC=C(C)C (stereo not given)
inactive: Potency [1] | Potency [2] | Potency [3] | Potency [4]

CC(=O)OC[C@H]1O[C@@H](OC(C)=O)[C@H](OC(C)=O)[C@@H]1OC(C)=O
inactive: Potency [1] | Potency [2] | Potency [3] | Potency [4]

OCC(O)CN1CCN(c2ccccc2)CC1 (stereo not given)
inactive: Potency [1] | Potency [2] | Potency [3] | Potency [4]

O=C(O)c1cc(=O)c2c(OCC(O)COc3cccc4oc(C(=O)O)cc(=O)c34)cccc2o1
inactive: Potency [1] | Potency [2] | Potency [3] | Potency [4]

CO/N=C(/C(=O)N[C@@H]1C(=O)N2C(C(=O)[O-])=C(C[n+]3ccn4ncccc43)CS[C@H]12)c1nsc(N)n1
inactive: Potency [1] | Potency [2] | Potency [3] | Potency [4]

CC(C)CC(=O)CC(C)CC(C)C (stereo not given)
inactive: Potency [1] | Potency [2] | Potency [3] | Potency [4]

OCCCc1ccccc1
inactive: Potency [1] | Potency [2] | Potency [3] | Potency [4]

CN(C)CCCN(C)C
inactive: activity, negative = inhibition [1] 3.16% [at 10.5 µM] | activity change, negative = inhibition [2] 0.096% [at 10.5 µM] | activity change, negative = inhibition [3] 0.828% [at 10.5 µM] | activity change, negative = inhibition [4] 0.146% [at 10.5 µM]

CCC(=O)Nc1cccc(N)c1
inactive: Potency [1] | Potency [2] | Potency [3] | Potency [4]

CC(C)(CO)[C@@H](O)C(=O)NCCC(=O)O
inactive: Potency [1] | Potency [2] | Potency [3] | Potency [4]

CCCCCOC(=O)CCC
inactive: Potency [1] | Potency [2] | Potency [3] | Potency [4]

Nc1ccc(O)c([N+](=O)[O-])c1
inactive: Potency [1] | Potency [2] | Potency [3] | Potency [4]

O=C(O)C(=O)Cc1ccccc1
inactive: Potency [1] | Potency [2] | Potency [3] | Potency [4]

O=C(CCCN1CCC(O)(c2ccc(Br)cc2)CC1)c1ccc(F)cc1
inactive: Potency [1] | Potency [2] | Potency [3] | Potency [4]

Nc1ccc2c(c1)CN1C(=O)c3ccccc3C1=N2
inactive: activity, negative = inhibition [1] -3.06% [at 23.6 µM] | activity change, negative = inhibition [2] 1.39% [at 23.6 µM] | activity change, negative = inhibition [3] -15.4% [at 23.8 µM] | activity change, negative = inhibition [4] 6.82% [at 23.6 µM]

CC1=CCC(O)(C(C)C)CC1 (stereo not given)
inactive: Potency [1] | Potency [2] | Potency [3] | Potency [4]

CN1N=C(C(N)=O)CCC1=O
inactive: Potency [1] | Potency [2] | Potency [3] | Potency [4]

CCNc1nc(N)nc(Cl)n1
inactive: Potency [1] | Potency [2] | Potency [3] | Potency [4]

CC(C)Cc1ccccc1
inactive: Potency [1] | Potency [2] | Potency [3] | Potency [4]

O=C(O)CCCC[P+](c1ccccc1)(c1ccccc1)c1ccccc1
inactive: Potency [1] | Potency [2] | Potency [3] | Potency [4]

OCCN(CCO)c1ccccc1
inactive: Potency [1] | Potency [2] | Potency [3] | Potency [4]

CSc1nnc(C(C)(C)C)c(=O)[nH]1
inactive: Potency [1] | Potency [2] | Potency [3] | Potency [4]

COc1nc(N)nc2nc[nH]c12
inactive: Potency [1] | Potency [2] | Potency [3] | Potency [4]

COCCCCCCCCOCCC[Si](C)(O[Si](C)(C)C)O[Si](C)(C)C
inactive: Potency [1] | Potency [2] | Potency [3] | Potency [4]

CC(=O)c1nccs1
inactive: Potency [1] | Potency [2] | Potency [3] | Potency [4]

CCOC(=O)C(=O)CCc1ccccc1
inactive: Potency [1] | Potency [2] | Potency [3] | Potency [4]

O=C1NC2NC(=O)NC2N1 (stereo not given)
inactive: Potency [1] | Potency [2] | Potency [3] | Potency [4]

CC(C)CCCCCCc1ccc(O)cc1
inactive: Potency [1] | Potency [2] | Potency [3] | Potency [4]

O=C1OC(=O)c2cc(-c3ccc4c(c3)C(=O)OC4=O)ccc21
inactive: Potency [1] | Potency [2] | Potency [3] | Potency [4]

O=C(NCCc1c[nH]c2ccccc12)c1cccnc1
inactive: Potency [1] | Potency [2] | Potency [3] | Potency [4]

Cc1oc(-c2ccccc2)nc1CCOc1ccc(C[C@H](Nc2ccccc2C(=O)c2ccccc2)C(=O)O)cc1
active: Potency [2] 56.4 µM
inactive: Potency [1] | Potency [3] | Potency [4]

CCCCCCCOC(=O)CCC
inactive: Potency [1] | Potency [2] | Potency [3] | Potency [4]

S=C([S-])NCCNC(=S)[S-].S=C([S-])NCCNC(=S)[S-].[Mn+2].[Zn+2]
inactive: Potency [2] | Potency [4]
active: Potency [1] 30.9 µM | Potency [3] 30.9 µM

CCCCCCCCCCCCCOS(=O)(=O)O
inactive: Potency [1] | Potency [2] | Potency [3] | Potency [4]

O=C1NC(=O)[C@@]2(CCOc3ccc(F)cc32)N1
inactive: Potency [1] | Potency [2] | Potency [3] | Potency [4]

Nc1nccs1
inactive: Potency [1] | Potency [2] | Potency [3] | Potency [4]

CCCCC(CC)COC(=O)COc1ccc(Cl)cc1Cl (stereo not given)
inactive: Potency [1] | Potency [2] | Potency [3] | Potency [4]

CC(=O)N(CC(O)CO)c1c(I)c(C(=O)NCC(O)CO)c(I)c(C(=O)NCC(O)CO)c1I (stereo not given)
inactive: Potency [1] | Potency [2] | Potency [3] | Potency [4]

COc1nc(C)nc(N)n1
inactive: Potency [1] | Potency [2] | Potency [3] | Potency [4]

CC(C)(Oc1ccc(Cl)cc1)C(=O)O
inactive: Potency [1] | Potency [2] | Potency [3] | Potency [4]

Nc1ccc(Oc2cccc(Oc3ccc(N)cc3)c2)cc1
inactive: Potency [1] | Potency [2] | Potency [3] | Potency [4]
